From PubChem BioAssay
Hits are enriched below; roughly 3.5% of the tested compounds scored in any of these assays.
Anthrax LF inh2: inhibitors of Bacillus anthracis lethal factor protease | multiplex microsphere protease cleavage assay, LF | inhibition, % at 10 µM | hit rate 0.12% among 360,000 | AID 588501; note: plate controls were buffer without enzyme for full effect and enzyme alone for no effect
Target sequence (P15917 whole entry, looked up): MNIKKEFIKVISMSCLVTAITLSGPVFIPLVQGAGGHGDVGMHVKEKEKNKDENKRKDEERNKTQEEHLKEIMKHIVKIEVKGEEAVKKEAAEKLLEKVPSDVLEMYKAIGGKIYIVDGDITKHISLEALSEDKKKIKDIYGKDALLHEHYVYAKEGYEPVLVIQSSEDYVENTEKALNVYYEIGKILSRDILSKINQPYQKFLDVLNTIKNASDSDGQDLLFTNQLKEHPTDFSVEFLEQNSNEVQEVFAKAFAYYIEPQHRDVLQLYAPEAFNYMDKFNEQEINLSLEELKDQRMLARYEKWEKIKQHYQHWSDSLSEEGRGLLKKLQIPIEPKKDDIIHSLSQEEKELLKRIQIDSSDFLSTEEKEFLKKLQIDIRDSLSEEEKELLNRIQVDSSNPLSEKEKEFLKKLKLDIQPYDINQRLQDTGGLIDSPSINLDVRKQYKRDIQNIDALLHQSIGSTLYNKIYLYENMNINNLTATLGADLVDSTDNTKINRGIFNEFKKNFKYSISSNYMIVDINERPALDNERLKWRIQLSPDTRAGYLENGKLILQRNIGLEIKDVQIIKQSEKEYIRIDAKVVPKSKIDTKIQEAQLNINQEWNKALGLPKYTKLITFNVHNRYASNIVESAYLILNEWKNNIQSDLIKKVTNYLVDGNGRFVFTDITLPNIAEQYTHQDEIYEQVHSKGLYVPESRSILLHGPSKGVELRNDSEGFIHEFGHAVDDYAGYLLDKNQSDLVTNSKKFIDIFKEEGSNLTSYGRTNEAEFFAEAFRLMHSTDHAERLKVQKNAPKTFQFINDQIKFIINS
BoNT F protease: BoNT F light chain protease inhibition | Multiplex microsphere protease cleavage assay, flow cytometry | inhibition, % at 10 µM | hit rate 0.22% among 360,000; in the data active = inhibition above about 35%, passing the limit was not always enough; inconclusive = no clear call, values can overlap the other calls; note: plate controls were buffer without enzyme for full effect and enzyme alone for no effect
Bead autofluor: compound fluorescence in toxin protease inhibitor counterscreen. compound autofluorescence counterscreen, microsphere flow cytometry; active compounds read high. fluorescence intensity (test concentration not listed). hit rate 3.1% among 360,000. AID 624483; in the data active = fluorescence intensity above about 16000; inconclusive = no clear call, values can overlap the other calls
BoNT A protease: inhibitors of Botulinum neurotoxin A light chain protease. multiplex microsphere protease substrate cleavage, flow cytometry. inhibition, % at 10 µM. hit rate 0.17% among 360,000. AID 588499; note: plate controls were buffer without enzyme for full effect and enzyme alone for no effect
* marks the source's active call; other numbers are inactive results; ? = inconclusive. Cut-off read from the data, not from the text of the source, unless noted: active = inhibition above about 30%; inconclusive = no clear call, values can overlap the other calls; inactive = below that.

SMILES | Anthrax LF inh2 | BoNT F protease | Bead autofluor | BoNT A protease
CC1CN(c2nc3ccccc3nc2C(C#N)C(=O)OC2CCCCC2)CC(C)O1 (stereo not given) | 16 | 3 | 21164* | ?
CCCC(=O)Nc1cccc(NC(=O)c2ccc(C)c([N+](=O)[O-])c2)c1 | -1 | 0 | 23307* | ?
c1ccc(-c2nccc(-c3ccco3)n2)nc1 | -2 | -2 | 3132 | -3
CCCc1nnc(NC(=O)C2CCN(C(=O)c3ccco3)CC2)s1 | -8 | 26 | 3688 | 0
COc1cc(SC)ccc1C(=O)NCc1ccc(C)cc1 | -2 | 3 | 19956* | 2
CCCCSc1nc2c(cc1C#N)CCC2 | -1 | -3 | 20908* | -1
COc1ccc(S(=O)(=O)Nc2cc(OC)c(NC(=O)c3ccco3)cc2OC)cc1 | -2 | -1 | 9199 | -1
O=C(CSc1nccc(=O)[nH]1)Nc1cccc2ccccc12 | 2 | -6 | 3569 | -4
Cc1ccc(-c2nc3cc(NS(=O)(=O)c4ccc(C)cc4)ccc3o2)cc1 | -8 | 5 | 20631* | 7
C=CCSc1nc(=O)n2cccc(C)c2n1 | -6 | -3 | 21125* | -2
CCCCn1c(SCC(=O)Nc2cc(C)[nH]n2)nc2ccsc2c1=O | -3 | 2 | 18853* | 5
CC(NC(=O)c1ccc2c(c1)OCCO2)C(=O)O (stereo not given) | -1 | 0 | 12522 | 0
O=C1Nc2ccccc2CCC1Sc1nnc(-c2ccc(Cl)cc2)s1 (stereo not given) | -2 | -4 | 24726* | -3
Cc1nn(Cc2ccc([N+](=O)[O-])cc2)c(=O)n1-c1ccccc1 | -10 | 10 | 17702* | ?
Cc1cc(C(=O)CSc2n[nH]c(N)n2)c(C)n1-c1ccc(F)cc1 | -3 | -3 | 22336* | ?
COc1ccc(Nc2nnc(SCc3cc([N+](=O)[O-])cc4c3OCOC4)s2)cc1 | -1 | -3 | 23675* | -1
CC1CCCCC1NC(=O)c1cccc(NC2=NC3CS(=O)(=O)CC3S2)c1 (stereo not given) | 1 | -7 | 5685 | -2
Cc1ccc(OCC(=O)N/N=C2\CCOc3c(C)cccc32)cc1 | 0 | -1 | 22762* | 2
O=C(NCCS(=O)(=O)N1CCN(c2ccccc2F)CC1)c1cccs1 | 6 | 4 | ? | 2
CCOC(=O)c1ccc(-c2csc(NC(=O)CN3CCC(C)CC3)n2)cc1 | 5 | 5 | 3875 | -3
O=C(COc1ccc(Cl)cc1Cl)NNC(=S)Nc1ccc(F)cc1 | -2 | 0 | 16581* | 0
CCCc1cc(=O)[nH]c(SCc2cccc(C)c2)n1 | 0 | -4 | 23596* | ?
Oc1csc(Cc2nc(-c3ccccc3F)cs2)n1 | -1 | 0 | 4534 | 0
CCCCCNC(=O)CCCCn1c(=O)[nH]c2cc(OCC)c(OCC)cc2c1=O | 1 | -8 | 4282 | -1
Cc1cccc(NC(=O)c2cc([N+](=O)[O-])ccc2NC2CCCCC2)c1 | 0 | -12 | 1988 | 2
SMILES | Anthrax LF inh2 | BoNT F protease | Bead autofluor | BoNT A protease
O=c1[nH]c(CN2CCN(S(=O)(=O)/C=C/c3ccccc3)CC2)nc2ccccc12 | -6 | 0 | 3972 | 1
COc1ccc2nc(NC(=O)C(NS(=O)(=O)c3cccs3)C(C)C)sc2c1 (stereo not given) | -3 | -6 | 21430* | -4
CN(CC(=O)Nc1c(Cl)cccc1Cl)C(=O)C1=COCCO1 | -8 | -12 | 5816 | -2
O=C(COC(=O)c1cc([N+](=O)[O-])ccc1N1CCOCC1)Nc1ccc(Cl)cn1 | -2 | 5 | 5645 | 0
CCOC(=O)C1=C(C)N=C2SC(C(=O)OC)=CC(=O)N2C1c1cccc(OC)c1 (stereo not given) | -2 | -4 | 19879* | 0
N#CC1(NC(=O)COC(=O)/C=C/c2ccc3ccccc3n2)CCCCC1 | 4 | 10 | 6010 | 1
CCOC(=O)N1CCN(c2ncnc3nc[nH]c23)CC1 | -2 | -5 | 5296 | 0
O=C(NCc1cccnc1)c1sc2ccccc2c1Cl | -2 | -7 | 24841* | ?
O=C(CN(Cc1cccs1)C(=O)CN1C(=O)COc2ccccc21)NCc1ccco1 | -6 | 7 | 19004* | 7
CCc1cc(C(=O)NNC(=S)NC(C)c2ccccc2)cs1 (stereo not given) | -5 | -4 | 16961* | -2
CCOC(=O)C1=C(N)OC2=C(C(=O)CC(C)(C)C2)C1c1ccccc1OCC#N (stereo not given) | 1 | 2 | 20405* | 1
O/N=C1/C(=C\c2ccccc2)N2CCC1CC2 | -5 | 9 | 19798* | 7
CC(=O)c1ccc(NC2c3ncccc3C(=O)N2Cc2ccc(F)cc2)cc1 (stereo not given) | 1 | 4 | 21897* | 5
CC(C)N(Cc1nc(-c2ccccc2)no1)C(=O)C1CCCCC1 | -5 | 0 | 23062* | 0
Cc1cnc(NC(=O)CSc2nnc(Cc3ccccc3)n2C)s1 | -1 | -5 | 21335* | -4
CSc1ncccc1C(=O)N1CCC(C)(C(=O)O)C1 (stereo not given) | -6 | -2 | 3524 | 0
O=C1c2ccccc2C(=O)N1CCCCN(C(=O)c1ccco1)c1ccc(Cl)cc1 | -4 | 1 | 3220 | 0
CCOc1ncccc1C(=O)Nc1cc2c(cc1Br)OCCO2 | -2 | -3 | 2934 | 1
C=CCN1C(=O)/C(=C/c2ccccc2)S/C1=N/c1nccs1 | -2 | -6 | 6979 | 0
CCCc1cc(=O)n2[nH]c(C)cc2n1 | 0 | -5 | 24507* | -3
CN(C)Cc1c(C(=O)N/N=C/c2ccncc2)nnn1-c1nonc1N | 13 | 42* | 3978 | 2
CNc1ccc(Br)cc(C(=O)/C=C/c2ccc(OC)cc2)c1=O | 9 | 2 | 2252 | 28
Cc1ccc(S(=O)(=O)CCC(=O)OCC(=O)N2CC(=O)Nc3ccccc32)cc1 | -6 | -3 | 22432* | -1
CCn1cc([N+](=O)[O-])c(C(=O)Nc2nc(-c3ccc(C)cc3)c(C)s2)n1 | -1 | -6 | 16716* | -1
COC(=O)c1ccc(CSc2nnc(SCc3ccc(C(=O)OC)o3)s2)o1 | -1 | 5 | 9631 | 1
SMILES | Anthrax LF inh2 | BoNT F protease | Bead autofluor | BoNT A protease
COCCn1c(C2CCCCC2)nc2sc3ccccc3c(=O)c2c1=O | 1 | 3 | 22628* | 2
CCOc1ccc(CCNC(=O)Nc2cccc(OC)c2)cc1OCC | 7 | -5 | 3928 | -1
O=C(CN1CCCC1c1cccs1)N1CCN(S(=O)(=O)c2cccc(F)c2)CC1 (stereo not given) | -3 | 3 | 3358 | -1
COc1ccc(C(=O)NC(=S)Nc2nc(C)c(C(=O)N(C)C)s2)cc1 | 1 | 0 | 8423 | -1
CCN(CC)c1ccc(/C=C/C(=O)c2ccc(Br)cc2)cc1 | 42* | 81* | 30707* | 62*
O=C(CSc1nnc(Cc2ccccc2)n1-c1ccccc1)NNC(=O)Cc1ccccc1 | 3 | 2 | 21981* | 2
CC(=O)Nc1ccc(S(=O)(=O)N2CCSc3ccccc32)cc1 | -3 | -6 | 2945 | 0
COc1ccccc1CNC(=O)c1nccnc1CO | 13 | 8 | 3432 | -2
